Assay results as given in the supplement of paper PMC5499739.
In all, about 16,000 sequences were measured (“Z-score”: median about -0.37, highest 2% from about 3.1 on). The sample as a whole holds a higher share of the highest values than the screen did.

System: RBM10 RRM1-ZnF-RRM2 (GST-tagged construct)
Experiment: RNAcompete 7-mer binding Z-score; higher = stronger binding preference
Description: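 RNAcompete: 20 pmol GST-tagged RBM10 RNA-binding constructs were incubated with a designed RNA pool of about 241,000 sequences up to 41 nt (1.5 nmol) on glutathione beads for 30 min at 4 °C and washed. Bound RNAs were identified by microarray hybridisation. Each RNA 7-mer is scored by a one-sided Z-score of its enrichment, computed over probes that contain the 7-mer within longer pool sequences.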

Sequence | RNAcompete 7-mer binding Z-score
CGCACGG | -0.0124
AGAAUGU | 0.184
GUCUAAC | -0.486
GGGGUUU | 2.36
CAUAGGG | 2.13
GGGGUCA | 3
UAUCACG | -0.435
GUUGAGU | 0.57
ACUAGAA | -0.187
AGAAGGU | 3.67
GGGAUGU | 2.88
CAGGGUA | 2.88
GGGGAGA | 2.53
CCCCAAU | -0.755
AGGGGAG | 2.52
GUGGGUG | 3.76
ACGAGGG | 3.71
GUGGUGG | 3.78
GGCCGUA | 0.0786
GGACUUG | 0.319
AAGGUAA | 3.65
GAGGGCG | 2.81
GGCGAAA | 1.35

Sequence | RNAcompete 7-mer binding Z-score
AGAGCGA | 0.581
ACCCAGC | -0.785
AAGGUUU | 2.37
GAGGUGC | 1.65
CUCCUAU | -0.956
AUAAUCU | -0.65
CGUAAAG | -0.0743
AGGUAAA | 2.1
CUAGUGC | -0.486
CGUAGGG | 2.3
CAGGGUG | 2.84
CGCACCC | -0.748
AGGGUGC | 2.43
AGGCCUG | -0.632
CGGUAGA | 1.01
CGGGAAU | 1.31
CGGUGAA | 0.723
GUAGGUG | 3.25
GGAUAGC | 2.07
UAUGGGA | 2.76
GAGGGUA | 4.4
GGGGGUA | 3.52
UCUAACC | -0.737

Sequence | RNAcompete 7-mer binding Z-score
CCGAACU | -0.839
CUGGGUG | 1.82
GAGCGGG | 3.33
UGAAGGC | 1.21
GAUGGGC | 2.09
CCGCUAC | -0.868
UCGCGCA | -0.595
UAAGGAA | 1.66
UGGAUAG | 2.3
GUGAGGG | 4
CGAAUAA | -0.224
UGGGUGU | 2.62
GCGAGGA | 2.06
AUGGUGG | 3.33
UUUCACU | -0.704
UAGGGGA | 3.81
GAGGGAG | 3.04
AUUGGUG | 1.84
UUCAUUU | -0.737
AGCGCUG | -0.0889
AGGGUUG | 3.34
UUGAGCA | -0.165
UGGAUGC | 0.778

Sequence | RNAcompete 7-mer binding Z-score
UGUGGGU | 2.9
CGGGGUC | 1.9
AACCGUG | -0.00148
AGAAGGA | 4.29
UCAUUCU | -0.752
GGGUGCA | 3
UCAGGGA | 2.05
UAAGGGC | 1.51
CGGGGAG | 2.54
AAAGGUA | 3.53
CGCAAAG | -0.22
GCAGGGC | 1.51
UCGGAGU | 0.257
CGAUUGG | 0.825
GGGGUUG | 3.23
AUAGGUG | 2.41
AGAGGCA | 0.421
UGCUCCC | -0.821
UUGAGGG | 3.15
GUGGGGC | 3.47
ACGUUUC | -0.912
AGGAUAA | 1.21
UUUGAUG | -0.358

Sequence | RNAcompete 7-mer binding Z-score
CAGGAGA | 2.02
AGGGGGU | 3.03
AGGUUUC | 0.184
GGGAAGU | 2.76
GGAGGCU | 1.29
CUCGUUC | -0.61
AAGGGAU | 3.44
GUGAAGG | 3.69
AAAGGGC | 2.89
CGGAAAG | 1.91
GAAGGAA | 4.54
UUAGCUC | -0.781
UCGAGGG | 1.93
GCGGUGG | 3.01
ACGGGGC | 2.37
GGGUAGC | 2.69
GAAGGCU | 0.581
UGAAAUU | -0.686
UGGGUGC | 2.74
ACGGGGU | 3.8
UACCGAA | -0.428
CGCGAGG | 0.833
AUGGGUA | 3.71

Sequence | RNAcompete 7-mer binding Z-score
GGGGUAA | 3.5
GAGGAAU | 1.71
GAGUAGA | 1.4
UGGCGGU | 1.54
GGACAGU | 1.01
AUAGGCG | 1.16
CUGUCCU | -0.817
GGGGGAG | 2.6
CAACUAC | -0.628
UGCUUGC | -0.73
GCGGGGA | 3.23
UGGUAGU | 0.585
GGCAAAG | 1.95
UGCGGUC | -0.00512
GUUAGUG | 0.953
GACCGAU | -0.479
GAGGGCA | 1.99
ACCCAGG | -0.173
GUGGAGG | 4.09
AGUGGGG | 4.66
UGAGGGU | 3.92
AGAAGCU | -0.508
UUAGCGC | -0.617

Sequence | RNAcompete 7-mer binding Z-score
AGUGUGG | 2.64
GAGUGGA | 3.07
UUUGGGG | 2.13
CACCCUG | -0.89
CGUUUGC | -0.766
AACCAGU | -0.235
AUGGAAG | 3.16
GGGAGGG | 4.06
GAUAUGC | -0.078
CGGUGAG | 1.64
GGAAUGG | 4.19
CAAGGGA | 2.5
GGAUUGU | 0.822
GAAUAGG | 3.18
GUCGCUG | 0.0495
AACUUUA | -0.679
AUAGAGA | 0.501
AGGUGAU | 1.62
UAGAGGG | 3.16
GAGUGGU | 2.52
AGGUUAC | 0.538
AAGGGCC | 1.53
UGUGUGG | 1.79

Sequence | RNAcompete 7-mer binding Z-score
CGCAUUC | -0.723
GCAGGGG | 3.15
AUGGGGU | 3.91
CGGAGCG | 1.45
UCAGGGG | 1.46
CAAGGGG | 3.03
CUGGCGG | 0.541
UAGGAAG | 1.94
AGGGAGG | 3.18
AGGGUGU | 3.03
GGGUGUG | 3.51
AUCACCU | -0.876
GUAAGUC | -0.0743
CGGAAUG | 1.33
CUCACAG | -0.351
UCCAGCC | -0.799
AGAAGAA | 1
GCACUAG | -0.0161
GCGUGUG | 0.618
GGGCAGA | 2.25
AGGGUUC | 0.996
AGCUUCG | -0.795
CUGGGAG | 1.4
